According to PMC12864922, “TDP-43 directly inhibits mRNA accumulation in neurites through modulation of mRNA stability”:
The full ranking holds about 9,900 sequences; the median of “r (bound/input frequency ratio)” is about 0.7, and the highest 2% start at about 6.5. The entries come from a sample that favours the highest values as a whole.

B1: ENSMUSG00000031028.55|Tub (ssRNA)
RNA: GGGAGUUCUACAGUCCGACGAUCGCUUCGAUAUCCGCAUGCUAUGUGCCCCAAGGUCAACACACAUGCCCAGUCCUGGGUCAGUCCCCUGCUGCAGUGGUGUUAUCACACCGGAAAGCCUCUUCACCUGGAGGUACAGAGGGAGAGGAAGCACAAGCCUGGCUGCUGUGGCUCAGCCAUCCACUCAGCCUACGAGUCAGAGACAGUGGGUGUCCCGGGAAGCAGGGGUACAGUGAGUGUGUGUGUAUGUACAGGGCACUCAAGCUGUAUGUAGAAAAAGCUCUGGUGGUCAGCAGAAAGCACUCUCUUGCGGUCGCACUAGUGUGGAAUUCUCGGGUGUCAAGG
B2: ENSMUSG00000042529.483|Kcnj12 (ssRNA)
RNA: GGGAGUUCUACAGUCCGACGAUCGCUUCGAUAUCCGCAUGCUAUCUCUUUGAAUGCUACUGUGUUGAGAUGUGCGUCUCACUGGCCUCUGCCUGCCUCUCCCGCCUGCGGAGCACUUACACUUCCUGGGGCCCCUGCAGCUGGACCAUGUACAGGGCUCCCUGGGGCUUGUCCUCAGGGGCAGAGAAGGACAUGGUGGCAGCAGCACUGAGAACAGGAGCAUGGCCUCUCUCAGACCCCAGGGCAGUCAUUCAGUCUUUUCCAUGGACACUCCCCACCGCUCCACAUACUGCCUCCGCCUCAUCUCUUGCGGUCGCACUAGUGUGGAAUUCUCGGGUGUCAAGG
B3: ENSMUSG00000061578.627|Ksr2 (ssRNA)
RNA: GGGAGUUCUACAGUCCGACGAUCGCUUCGAUAUCCGCAUGCUAAGGGAGCAACCUAUAGGAAAUGCAAAGGCUUAGAGGGGACGGACAGCUCCCUGACCCUGGAUGGCCAGGAAUGGUGCUAGCUAGGGUGUGAGCCAAGCCCUUGAGGCUACUGUGAGUUAUGAGAUGUGUCCAACCCUCAGCCCACAGACUGCAUAUGCCCCAGGACAGCUGUGAAGGUGACCCAAUACAAAAUCGUAAACUAACUUAAAACCAUUAAGGGUUUUUGUUUUGUUGUUGUUUGCUGGCUUUUUGUUUUUUGGCUCUUGCGGUCGCACUAGUGUGGAAUUCUCGGGUGUCAAGG
B4: ENSMUSG00000042529.54|Kcnj12|94:101;234:238 (ssRNA)
RNA: GGGAGUUCUACAGUCCGACGAUCGCUUCGAUAUCCGCAUGCUAGCAAGGAGGUGACUUCUUGGGGUAGGGUUGCUCAGGAGUUAGGGACUCUGCUGGAGGCCUUAGGUGCAGGUCCCAGCCCCGGUGGGAGGAGGCACACAUACUACACUUCAUUGGUUUUUAACUUGGGCAAGACUGUUUACAAACAAAAACAAACAAACAAACAAUCAAAAAAAAAACCCACCCCACAAAACACAAGAAAACAUUAACAGGUGGUUCAAUUUUUAAAAUUCCUGCACACGGGACAGUUGGAAUUCUACUCACUCUUGCGGUCGCACUAGUGUGGAAUUCUCGGGUGUCAAGG
B5: ENSMUSG00000042529.244|Kcnj12|181:185 (ssRNA)
RNA: GGGAGUUCUACAGUCCGACGAUCGCUUCGAUAUCCGCAUGCUAAGAUAGGCUGGCUCCCAGGCACCUUGCUUCAGAUUCCAUGCUAAUUUCUAAUCUAGGAGAUUCCCCUAGGACCCGCUGCAGAGGCAUGGGCUCCUCUGUGGUCCUGGCCAGACCUCUGCCCCCAAAUCUCACUGACUGUUCUAGCCUUGGCCUUGGGGCCUAAGGGUGCAUUCAGCCUGGCACACCUUACCUGCCACUCACCUCUCUAUCUAGUUGUCGAGUCUAGGGAAGGGCAGAGGGUGGGUCCUGGCCACUGGGUGCUCUUGCGGUCGCACUAGUGUGGAAUUCUCGGGUGUCAAGG
B6: ENSMUSG00000031028.132|Tub|108:112;184:189 (ssRNA)
RNA: GGGAGUUCUACAGUCCGACGAUCGCUUCGAUAUCCGCAUGCUAGGGGAUGAUAGGAGUCAUCCAGUAGACUCCCUACAUCAGGGCUCUCAGCAGCCCCAGCACAACACCUAUGACACACACACAGGAUCUAGGUCACCAUUCAAGUAAUGCAUACCUUCAGGAAGAAUGUCCUCUCUGGGAAGACUCAGCUCCCAUUAUUGCCAGCAUGCCAUGAUCAGUGAGGGCACACACCCAUGCUUAGGGGGAUGGCGCAGGGUGAGGGGAGCAGAGGAUAUUUUAGGGCCACAAGAGCUCAGAGGUAGCUCUUGCGGUCGCACUAGUGUGGAAUUCUCGGGUGUCAAGG
B7: ENSMUSG00000032194.60|Kank2 (ssRNA)
RNA: GGGAGUUCUACAGUCCGACGAUCGCUUCGAUAUCCGCAUGCUAAGGGGGGGCAAGAAGAGAAAAUACUGUAUUCUUGAGUCAUUGUUAGGGGAUGGGAGGGGUCAGAAUUCAGUUGCUAAAUUUGAAUGUCACUGGAAUGUUACAGUGUCUAUUGUCUCCUCAUCUUUACAGCAGGUCUCCACAAAGCCUGCUCACCACCCUUUGUCACCUCAUUUCAUUGUCUAGUGUACAAUAGGGUCUUGUCCACUGCCCUCCACCUCCAGACUGUGUCUUCAGGGCCUGGGGUGUCUCUUGUGAUUGCUCUCUUGCGGUCGCACUAGUGUGGAAUUCUCGGGUGUCAAGG
B8: ENSMUSG00000061578.444|Ksr2 (ssRNA)
RNA: GGGAGUUCUACAGUCCGACGAUCGCUUCGAUAUCCGCAUGCUAAAUCCUUCAAGACAGAAGUUUCAGAGGGGAUAGUUCCUUCUAACCUUGUACUGGGACAUCAUCUAUGUCCCCAUCCCCAGAGCUGAAUUAGAGACACCAAGUAGCCUCUUGGGUUGUUUUGUGGGGUGUUCCCCUUGCUGGUCAAAGGAGUGGAAAGCCACCUUGCUGUAAAUGCUCUUGUUUUCUGUAGCAAUCUUGAACUCUUUUUUUUUUUUGUUCGUUUGUUUGUUUGUUUGUUUGUUUGUUUUUUCAAGACAGGGCUCUUGCGGUCGCACUAGUGUGGAAUUCUCGGGUGUCAAGG
B9: ENSMUSG00000058297.3|Spock2|233:237;241:254 (ssRNA)
RNA: GGGAGUUCUACAGUCCGACGAUCGCUUCGAUAUCCGCAUGCUAAGAAAAGGAGACAGAAGAGGCAGGGGAGGAGGCCGAGGAGGAGGAGGGUGAGGCGGGUGAGGCAGAUGAUGGAGGCUACAUCUGGUAGAUAGCCCUCGACGGCCUCGGCAGGCCAGGGUGCCGACGGCCAGAAAGACAGGCCAGAAGAGACCUGGACAACAGCAGGCAACUUAGCAAAUGGAUCCGGAAGUCAGUGCGGAGGACCCUGGCUCCAGUGGGGGAGGACUGGGGACACACGCUACACACAUACACACAUAUGACUCUUGCGGUCGCACUAGUGUGGAAUUCUCGGGUGUCAAGG

Target: TDP-43 (Homo sapiens, UniProt Q13148 1-414)
Sequence (Q13148 whole entry): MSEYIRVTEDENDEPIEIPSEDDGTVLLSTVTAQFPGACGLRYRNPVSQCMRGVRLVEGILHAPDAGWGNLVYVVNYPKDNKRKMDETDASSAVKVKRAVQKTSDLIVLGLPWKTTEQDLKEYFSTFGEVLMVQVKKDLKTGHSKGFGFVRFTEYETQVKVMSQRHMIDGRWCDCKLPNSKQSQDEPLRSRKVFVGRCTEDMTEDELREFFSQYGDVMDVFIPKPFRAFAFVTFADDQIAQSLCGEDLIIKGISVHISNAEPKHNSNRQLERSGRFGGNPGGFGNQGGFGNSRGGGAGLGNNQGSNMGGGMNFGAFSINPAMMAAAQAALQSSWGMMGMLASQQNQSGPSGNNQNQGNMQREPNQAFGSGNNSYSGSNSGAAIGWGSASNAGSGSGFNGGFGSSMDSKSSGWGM
Experiment: RNA Bind-n-Seq with designed 260-mer pool; 25 mM Tris-HCl, 150 mM KCl, 3 mM MgCl2, BSA (printed 500 mg/mL), 20 units/mL SUPERase IN; pH not stated; 500 nM RNA pool, 1 h, 4 C; TDP-43 5, 50, 500 nM; high values mean tight binding
Details: protein: recombinant; tags: SBP (GST cleaved off with PreScission; pGEX-GST-SBP)
Procedure, shortened: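 The incubation lasted 1 h at 4 °C and used 500 nM of an in vitro-transcribed 260-nt 3′ UTR oligo pool with recombinant SBP-tagged TDP-43 at 5, 50 or 500 nM immobilized on streptavidin beads. It took place in 25 mM Tris-HCl, 150 mM KCl, 3 mM MgCl2, BSA and SUPERase IN. Bound RNA was washed, eluted with biotin, converted to cDNA, PCR-amplified and sequenced to give R, each oligo's normalized abundance in the bound sample divided by that in input. Two independent protein batches provided the duplicates.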

Binder | binding signal
B1 | 0.773 R (bound/input frequency ratio)
B2 | 0.21 R (bound/input frequency ratio)
B3 | 0.542 R (bound/input frequency ratio)
B4 | 0.46 R (bound/input frequency ratio)
B5 | 1.24 R (bound/input frequency ratio)
B6 | 0.891 R (bound/input frequency ratio)
B7 | 2.47 R (bound/input frequency ratio)
B8 | 2.36 R (bound/input frequency ratio)
B9 | 2.67 R (bound/input frequency ratio)
